APOBEC3A inh: APOBEC3A ssDNA deaminase inhibitors, primary screen, selectivity assay for APOBEC3G inhibitor project, biochemical, FAM/TAMRA oligo cleavage fluorescence. 330,000 tested, 0.41% active. inhibition, % at 20 µM. recombinant A3A, FAM/TAMRA ssDNA deamination fluorescence. AID 493011, 2011. DNA dC->dU-editing enzyme APOBEC-3A (Homo sapiens), P31941;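 active = at least 40% inhibition at 20 µM here, with at most 30% in a related deaminase screen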;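 note: plate controls were A3A with DMSO for no effect and wells lacking A3A enzyme for full effect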
AHR activator: AHR activators, primary screen, cell-based, luminescence, luciferase reporter, human; Aryl hydrocarbon receptor (Homo sapiens), P35869; AHR-responsive luciferase reporter cells; activation, % at 5 µM; 320,000 tested, 2.5% active; AID 2796, 2010; in the data active = activation above about 47%;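 note: 0% = vehicle wells and 100% = reference agonist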
Target sequence (P35869 whole entry, looked up): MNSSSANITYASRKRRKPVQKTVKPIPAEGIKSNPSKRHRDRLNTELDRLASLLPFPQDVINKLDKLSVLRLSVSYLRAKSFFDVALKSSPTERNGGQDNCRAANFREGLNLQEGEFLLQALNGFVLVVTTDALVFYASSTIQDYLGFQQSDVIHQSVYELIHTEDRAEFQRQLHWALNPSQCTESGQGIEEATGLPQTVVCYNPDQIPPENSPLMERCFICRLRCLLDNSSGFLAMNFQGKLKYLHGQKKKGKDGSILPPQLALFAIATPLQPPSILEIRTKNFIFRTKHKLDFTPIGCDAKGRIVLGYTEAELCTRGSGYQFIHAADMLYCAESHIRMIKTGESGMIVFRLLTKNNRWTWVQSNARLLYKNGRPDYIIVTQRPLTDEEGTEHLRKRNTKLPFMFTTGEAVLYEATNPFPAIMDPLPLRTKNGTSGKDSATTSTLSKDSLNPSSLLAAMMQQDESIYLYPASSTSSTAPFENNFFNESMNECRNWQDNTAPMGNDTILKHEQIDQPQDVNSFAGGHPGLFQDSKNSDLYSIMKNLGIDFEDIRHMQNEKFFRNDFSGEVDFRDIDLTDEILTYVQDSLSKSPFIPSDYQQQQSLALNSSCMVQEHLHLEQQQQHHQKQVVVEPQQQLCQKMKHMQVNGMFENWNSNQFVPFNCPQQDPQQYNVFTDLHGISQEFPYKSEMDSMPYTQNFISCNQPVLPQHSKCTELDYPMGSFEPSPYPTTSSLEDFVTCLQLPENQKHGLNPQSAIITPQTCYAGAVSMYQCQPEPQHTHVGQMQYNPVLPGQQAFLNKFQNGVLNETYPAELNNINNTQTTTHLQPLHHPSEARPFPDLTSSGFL
NTR1 agonist: agonists of human NTR1, primary screen, imaging, U2OS cells, beta-arrestin-GFP, high content | NTR1-U2OS beta-arrestin-GFP spot imaging, agonist mode | activation, % at 20 µM | 330,000 tested, 0.17% active;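 active = activation at or above 40% of the spot to cytoplasm intensity ratio, with at least 20 cells analyzed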;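 note: 0% = DMSO without peptide and 100% = 100 nM NTR1 peptide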
A3G deaminase: APOBEC3G DNA deaminase inhibitors, primary screen, biochemical, fluorescence, single-stranded DNA substrate, uHTS; DNA dC->dU-editing enzyme APOBEC-3G (Homo sapiens), Q9HC16; recombinant A3G, ssDNA deamination FAM/TAMRA fluorescence; inhibition, % at 20 µM; 330,000 tested, 0.28% active; AID 493012, 2011;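 active = inhibition of at least 40% at 20 µM, with no more than 30% in the related APOBEC3A deaminase screen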;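 note: plate controls were DMSO wells with A3G for no effect and wells lacking A3G enzyme for full effect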
APOBEC3A confirm: APOBEC3A deaminase inhibitors, retest, confirmation, selectivity assay for APOBEC3G inhibitor project, biochemical, single concentration, fluorescence readout; 1,400 tested, 63% active; shares compounds with APOBEC3A inh; recombinant A3A, ssDNA deaminase UDG fluorescence assay; AID 493151, 2011; inhibition, % at 20 µM;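 active = inhibition reaching a set limit, 80% of the first screen's cutoff, at 20 µM in any replicate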;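 note: plate controls were DMSO wells with A3A for no effect and wells lacking A3A enzyme for full effect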
UDG ctr A3A: E. coli UDG inhibitors, confirmation, counter-screen for APOBEC3A inhibitor project, biochemical, single concentration, fluorescence, FAM/TAMRA oligo; shares compounds with APOBEC3A inh; inhibition, % at 20 µM; UDG counterscreen, FAM/TAMRA uracil oligo fluorescence; 1,000 tested, under 10 active; AID 504714, 2011; call rule not given here
A3G conf: APOBEC3G deaminase inhibitor retest, confirmation, biochemical, fluorescence, single-stranded DNA substrate, single concentration | shares compounds with A3G deaminase | 890 tested, 72% active | recombinant A3G ssDNA deaminase, UDG/FAM-TAMRA fluorescence | inhibition, % at 20 µM;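 active = inhibition reaching a set limit in any replicate at 20 µM, the limit being 80% of the first screen's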
UDG A3G counter: E. coli UDG inhibitors, confirmation, counter-screen for APOBEC3G inhibitor project, biochemical, single concentration, fluorescence, FAM/TAMRA oligo. shares compounds with A3G deaminase. UDG counterscreen. inhibition, % at 20 µM. 710 tested, under 10 active. AID 504715, 2011;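 active = compounds giving 40% or more inhibition at 20 µM in any one of the three replicates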;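 note: plate controls were DMSO wells with UDG and oligo for no effect and DMSO wells lacking both for full effect; inhibitors lower the FAM signal released by uracil excision and alkaline cleavage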
An asterisk follows results filed as active; x = no result shown; ! = a repeat was not active. Sampled rows, rich in hits. Any-hit rate of the full collection: about 3.2%.

SMILES	APOBEC3A inh	AHR activator	NTR1 agonist	A3G deaminase	APOBEC3A confirm	UDG ctr A3A	others
CCOc1cc2c(cc1OCC)-n1cccc1C(c1ccc(OC)cc1)NC2 (configuration not stated)	-5	-1	1	-6	x	x
COc1ccc(N/N=C/c2c(O)n(-c3cccc(C)c3)c(=O)[nH]c2=O)cc1	0	-3	0	54*	x	x	A3G conf=24*;UDG A3G counter=-4
Cc1nn(CCC#N)c2c1P(=S)(N1CCCC1)OC(c1ccc(F)cc1)=N2 (configuration not stated)	2	0	0	67*	x	x	A3G conf=67*
O=c1[nH]c(=O)n(-c2cccc3ccccc23)c(O)c1/C=N/N1CCCCCC1	-2	0	1	68*	x	x	A3G conf=-4;UDG A3G counter=1
COc1ccc(NC2=NC(C)(C)CS2)cc1	1	10	0	-11	x	x
CC[C@]12C=CCN3CCC4(c5cc(Br)c(OC)cc5N(C)C4[C@@](O)(C(=O)OC)[C@@H]1OC(C)=O)C32 (some centres not stated)	62*	0	0	16	70*	-4
CC[N+]12CCC(CC1)C(=C(c1ccccc1)c1ccccc1)C2	2	0	0	-3	x	x
Cc1ccc(N2C(=O)NC(=O)/C(=C\c3cc(C)n(-c4cc(C(=O)O)cc(C(=O)O)c4)c3C)C2=O)cc1	54*	-3	3	17	28*	0
Cc1ccc(-n2c(O)c(/C=N/Nc3ccccc3)c(=O)[nH]c2=O)cc1C	-3	2	0	5	x	x
CNC(=O)OCc1n(C)cc[n+]1C	40*	6	-1	-4	82*	-1
CCOC(=O)C1(c2ccccc2)CCN(CCC(=O)Nc2cccc(Br)c2)CC1	-1	x	11	-4	x	x
O=[N+]([O-])c1ccc(O)c([N+](=O)[O-])c1	-1	0	1	-8	x	x
O=[N+]([O-])c1ccccc1Cl	-5	x	5	-12	x	x
COc1ccc(N/N=C/c2c(O)n(-c3ccc(C)c(C)c3)c(=O)[nH]c2=O)cc1	-2	27	0	51*	x	x	A3G conf=17;UDG A3G counter=2
COC(=O)C1=C(c2ccccc2OCc2ccccc2)C[C@@H]2CC[C@H]1N2C(=O)NCc1ccc(C(C)(C)C)cc1	-4	1	0	-10	x	x
C[N+](C)(C)CCc1ccc(O)cc1	65*	0	-2	25	77*	3
CCOc1ccc(N=C2SCCCN2C)cc1	40*	-1	1	18	66*	-3
CCOC(=O)C(O)(c1cn(C)c2ccccc12)C(F)(F)F (configuration not stated)	1	-3	-1	0	x	x
C[N+]1(C)C2CC[C@H]1CC(OC(=O)C(CO)c1ccccc1)C2 (some centres not stated)	-2	-3	-1	-4	x	x
CNC(=O)OCCc1nccn1C	-1	43	4	-1	x	x
CCCNC(=O)N1[C@H]2CC[C@@H]1C(C(=O)OC)=C(c1c(C)noc1C)C2	-2	0	2	-7	x	x
C[N+]12CCC(CC1)C(=C(c1ccccc1)c1ccccc1)C2	75*	0	0	22	71*	-2
C[C@H](N)CN1CCc2ccc(Br)cc21	-3	41	0	-7	x	x
CC(C)=CCc1c(O)cc2c(c1O)C(=O)CC(c1ccc(O)cc1)O2 (configuration not stated)	-6	42	37	-11	x	x
O=[N+]([O-])c1cc([As](=O)(O)O)ccc1O	83*	-2	1	6	51*	-1
SMILES	APOBEC3A inh	AHR activator	NTR1 agonist	A3G deaminase	APOBEC3A confirm	UDG ctr A3A	others
COC(=O)c1ccccc1-n1c(C)nc2ccccc2c1=O	-1	-2	2	-7	x	x
C[N+]1(C)CCc2cc3c(cc2[C@H]1[C@@H]1OC(=O)c2c1ccc1c2OCO1)OCO3	46*!	-3	0	23	80*	1
Clc1ccc(N2CC2c2ccncc2)cc1 (configuration not stated)	-3	5	1	-5	x	x
COC(=O)C1=C(c2c(C)noc2C)C[C@@H]2CC[C@H]1N2C(=O)NCC1CC1	-3	8	-2	-1	x	x
O=C(O)c1cccc2nc3ccccc3nc12	3	-1	-2	72*	x	x	A3G conf=24*;UDG A3G counter=2
COc1ccc(CN2CCNCC2)c(OC)c1OC	57*!	-3	-1	-3	62*	-2
C[N+]1(C)[C@@H]2CC[C@H]1CC(OC(=O)[C@@H](CO)c1ccccc1)C2 (some centres not stated)	67*	2	3	20	87*	x
COc1cc(O)c(C(=O)O)c(-c2cc(O)c(O)cc2C)c1	2	1	-1	15	x	x
Oc1ccc(CC2(N3CCCC3)CCCCC2)cc1	-2	3	1	-8	x	x
C[N+]1(C)C2CCC1CC(OC(=O)c1c[nH]c3ccccc13)C2 (configuration not stated)	72*	-1	3	18	84*	2
O=C1C=CC(=O)C=C1	5	-2	-1	82*	x	x	A3G conf=88*;UDG A3G counter=-3
CCOC(=O)C(O)(c1ccc(N=c2ccccn2C)cc1)C(F)(F)F (configuration not stated)	44*	4	-1	13	32*	-3
C=CCN1C(=O)/C(=C/c2ccc(Br)s2)C(=O)NC1=S	46*	3	11	26	29	x
CC[C@@H](C(N)=O)N1CCCC1=O	-1	-5	-2	-6	x	x
COC(=O)C1=C(c2ccc(C(C)=O)cc2)C[C@@H]2CC[C@H]1N2C(=O)NCCCOC(C)C	-1	-1	2	0	x	x
CC[N+](C)(CC)CCCOC(=O)C(O)(c1ccccc1)C1CCCCC1 (configuration not stated)	50*	1	-1	17	81*	-1
